Source: PubChem (National Center for Advancing Translational Sciences (NCATS))
Shown are actives, neighbours in structure and some others; about 6.7% of the full set was active somewhere.
MCF10A rereplic: inducers of DNA re-replication in MCF 10A breast cells. MCF 10A DNA re-replication, Hoechst nuclear intensity, 48 h. 350,000 tested, 2.9% active. AID 624296. Potency, µM (highest dose often 46.1 µM), without a hit: at the top dose activity, positive = re-replication, most hits filed as activators; also: % of control where 0% means no effect; nearly all actives have a fitted effect of over 50% in size
KB-3-1 cytotox: KB-3-1 parental cell cytotoxicity. KB-3-1 viability, CellTiter-Glo ATP luminescence, 72 h. Potency, µM (titrated, usually from 46.1 µM), actives largely listed as cytotoxic. 400,000 tested, 1.4% active. AID 1347075; also: % is scaled to controls: 0 for no effect and ±100 for the full control effect; nearly all actives have a fitted effect of over 60% in size
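Cells are dispensed, compounds pinned in, plates held at 37 °C for 72 h, then CellTiter-Glo is added and luminescence read after 10 minutes. Cell line: parental KB-3-1 in phenol-red-free DMEM, 10% FBS.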
SW480 rereplic: inducers of DNA re-replication in SW480 colon cancer cells; SW480 DNA re-replication, Hoechst DNA content imaging, 48 h; Potency, µM (titrated, usually from 46.1 µM), for the others: top-dose re-replication activation, actives largely listed as activators; 340,000 tested, 1.8% active; also: % of control where 0% means no effect; nearly all actives have a fitted effect of over 55% in size
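250 cells/well; 23 nL cpd via pin tool; 48 hr, 37 C, 5% CO2; Hoechst 40 min; imager read of total nuclear intensity, ex 405/em 500-530 nm.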
KB-V1 cytotox: kills drug-selected multidrug resistant KB-V1 cells | KB-V1 MDR cells viability, CellTiter-Glo, 72 h | Potency, µM (titrated, usually from 46.1 µM), hits mostly cytotoxic | AID 1347076 | 400,000 tested, 3.4% active; also: % is scaled to controls: 0 for no effect and ±100 for the full control effect; nearly all actives have a fitted effect of over 60% in size
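KB-V1, DMEM (no phenol red) + 10% FBS; cpd pin-transferred, titration series; 72 h, 37 degrees C; CellTiter-Glo, luminescence. Data normalized, curve-fit.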
PINK1 modulator: PINK1 expression modulation; PINK1 immunofluorescence, high-content cytometry, 24 h; Potency, µM (titrated, usually from 76.6 µM), for inactives: top-dose activation (PINK1 increase), hits mostly activators; 410,000 tested, 0.2% active; active = well fitted activation curve with a large enough effect; inconclusive = small, poorly fitted or top-dose-only effect; cell line not stated here; also: % of control where 0% means no effect; nearly all actives have a fitted effect of over 65% in size
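Readout is PINK1 immunofluorescence, quantified alongside mitochondrial, cell and nuclear markers by laser-scanning microplate cytometry. Cells from a stable line were exposed to compound titrations (5 concentrations) for 24 hours, with CCCP controls.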
* marks the source's active call; other numbers are inactive results; i = inactive; ? = inconclusive; . = not tested or not shown; [ ] = dose if it differs, or a comment. Unless noted, calls follow the shape of the dose curve; as a rule, active = well fitted curve in the direction sought with a large enough effect; inconclusive = small, poorly fitted or top-dose-only effect, or another doubt; inactive = no such curve, though single readings can be large; an effect the other way counts as inactive or inconclusive. Potency is read from the fitted curve at half-maximal effect.

SMILES	MCF10A rereplic	KB-3-1 cytotox	SW480 rereplic	KB-V1 cytotox	PINK1 modulator
O=C(O)c1ccc(Cl)c(S(=O)(=O)Nc2ccc(OCc3ccccc3)cc2)c1	2.9%	i	-38.5%	i	0.3%
CN1CCN(c2ccc(C(F)(F)F)cc2NC(=O)c2ccco2)CC1	-0.5%	i	1.2%	i	0.1%
CCCCN(C(=O)c1ccc(S(=O)(=O)N(C)c2ccccc2)cc1)c1c(N)n(CCC)c(=O)[nH]c1=O	-0.9%	i	-4.3%	i	0.3%
Cc1ccc(N2CCN(C(C(=O)Nc3c(C)cccc3C)c3ccccc3OC(F)(F)F)CC2)cc1 (configuration not stated)	.	i	.	i	.
CCCCn1nc(NC(=O)c2cccs2)c2cc3cc(OC)ccc3nc21	?	i	11.6µM*	?	1.4%
CCC(=O)N1CCN(c2ccc(NC(=O)c3cc4ccccc4o3)cc2Cl)CC1	?	?	-1.0%	9.2µM*	-1.2%
NC(=O)C(F)(F)C12OC3C4C5CC(C6C5C3C61)C42 (configuration not stated)	20.6µM*	i	?	i	-5.7%[38.3 µM]
Cc1cc(C)cc(-c2nnc(SCC(=O)NCC3CCCO3)o2)c1 (configuration not stated)	-12.5%	i	-7.0%	i	0.8%
